Bioassay records deposited in PubChem by National Center for Advancing Translational Sciences (NCATS).
HP1b chromo inh: HTS for Inhibitors of HP1-beta Chromodomain Interactions with Methylated Histone Tails. AID 540317, 2011. AlphaScreen HP1-beta / biotin-H3K9me3 peptide binding. Potency, µM (top dose mostly 114 µM), without a hit: at the top dose activity change, negative = inhibition, usual class: inhibitors. actives 0.56% (n = 390,000); note: nearly all actives have a fitted effect of over 70% in size
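HP1-beta protein (50 nM final) preincubated 30 min at room temperature with biotinylated H3(1-18)K9me3 peptide (50 nM) in PBS pH 7.4, 0.01% Tween-20, then compound added for 30 min. AlphaScreen streptavidin donor/nickel chelate acceptor beads (10 ug/mL final), 30 min dark, luminescence read.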
BAZ2B inh: qHTS Assay for Inhibitors of BAZ2B | AlphaScreen BAZ2B-H3K14Ac peptide displacement | Potency, µM (highest dose often 114 µM), for inactives: at the top dose activity change, negative = inhibition, hits mostly inhibitors | actives 4.4% (n = 360,000) | AID 504333, 2011; note: % is set by controls: 0 for no effect and ±100 for the full control effect; nearly all actives have a fitted effect of over 60% in size
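Multi-concentration screen (max 110 uM) measuring displacement of acetylated histone H3 peptide from BAZ2B by AlphaScreen, using 50 nM protein, 50 nM peptide and 10 ug/mL streptavidin donor plus Ni-chelate acceptor beads.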
G9a block: qHTS Assay for Inhibitors of Histone Lysine Methyltransferase G9a. Histone-lysine N-methyltransferase EHMT2 (Homo sapiens), Q96KQ7. G9a H3K9 monomethylation, AlphaScreen, 2 h. Potency, µM (top dose mostly 102 µM), for inactives: top-dose activity, negative = inhibition, usual class: inhibitors. actives 8.8% (n = 350,000). AID 504332, 2011; note: % is set by controls: 0 for no effect and ±100 for the full control effect; nearly all actives have a fitted effect of over 75% in size
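Readings reflect AlphaScreen signal from monomethyl-H3K9 antibody detection. HMT at 20 nM; substrate b-H3K9 500 nM; cofactor SAM 20 uM; 2 h RT reaction; compounds tested as titrations in qHTS with 15 min preincubation.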
PLK1 PBD block: qHTS for Inhibitors of PLK1-PDB (polo-like kinase 1 - polo-box domain): Primary Screen. Serine/threonine-protein kinase PLK1 (Homo sapiens), P53350. Plk1 PBD binding of FITC phosphopeptide, fluorescence polarization. Potency, µM, without a hit: max response, negative = inhibition, most hits filed as inhibitors. actives 2.8% (n = 360,000); note: series mostly up to about 57 µM; % is set by controls: 0 for no effect and ±100 for the full control effect; nearly all actives have a fitted effect of over 65% in size
JMJD2A Tudor inh: qHTS Assay for Inhibitors of JMJD2A-Tudor Domain; Lysine-specific demethylase 4A (Homo sapiens), O75164; AlphaScreen JMJD2A-Tudor / H3K4me3 peptide binding; Potency, µM (top dose mostly 114 µM), for inactives: at the top dose activity change, negative = inhibition, usual class: inhibitors; actives 4.4% (n = 390,000); AID 504339, 2011; note: % is set by controls: 0 for no effect and ±100 for the full control effect; nearly all actives have a fitted effect of over 50% in size
12-LOX inh: Primary qHTS assay for inhibitors of human arachidonate 12S-lipoxygenase (ALOX12): Round 2. Potency, µM (doses to about 108 µM), without a hit: at the top dose activity change, negative = inhibition, actives largely listed as inhibitors. purified 12hLO, xylenol orange hydroperoxide absorbance. actives 1.1% (n = 580,000); note: % is set by controls: 0 for no effect and ±100 for the full control effect
Target sequence (P18054 whole entry, looked up): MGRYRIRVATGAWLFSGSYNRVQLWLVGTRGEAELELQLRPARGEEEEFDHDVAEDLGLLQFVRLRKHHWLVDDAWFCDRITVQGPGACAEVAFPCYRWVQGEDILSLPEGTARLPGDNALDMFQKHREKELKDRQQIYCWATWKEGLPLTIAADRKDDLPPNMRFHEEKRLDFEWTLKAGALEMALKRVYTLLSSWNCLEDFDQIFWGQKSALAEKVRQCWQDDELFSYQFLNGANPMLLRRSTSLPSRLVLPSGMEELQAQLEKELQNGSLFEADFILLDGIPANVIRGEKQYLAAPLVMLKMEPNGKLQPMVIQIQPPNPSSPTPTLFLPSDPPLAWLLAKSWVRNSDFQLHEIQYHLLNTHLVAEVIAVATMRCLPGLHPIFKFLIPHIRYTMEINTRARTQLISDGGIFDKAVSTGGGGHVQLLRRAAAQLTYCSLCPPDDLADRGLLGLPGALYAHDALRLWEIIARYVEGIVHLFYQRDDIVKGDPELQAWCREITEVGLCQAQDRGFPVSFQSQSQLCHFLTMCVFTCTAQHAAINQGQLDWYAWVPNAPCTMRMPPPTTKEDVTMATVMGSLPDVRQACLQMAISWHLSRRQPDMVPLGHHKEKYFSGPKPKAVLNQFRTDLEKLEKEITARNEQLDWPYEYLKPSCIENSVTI
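Purified human 12hLO at 150 nM in 25 mM Hepes, 0.01% Triton X-100, pH 7.0, preincubated 15 min at room temperature with compound. Reaction started with 40 uM arachidonic acid, 30 min at room temperature. Hydroperoxide measured by Fe-xylenol orange, 573/405 nm absorbance ratio.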
Starred values were filed as active, the others as inactive; i = inactive; ? = inconclusive; nt = not tested or not shown; [ ] = another dose, or the depositor's remark. Shown are actives, neighbours in structure and some others; about 9% of the full set was active somewhere. Calls come from the whole dose curve; as a rule, active = well fitted curve in the direction sought with a large enough effect; inconclusive = small, poorly fitted or top-dose-only effect, or another doubt; inactive = no such curve, though single readings can be large; an effect the other way counts as inactive or inconclusive. Potency is the fitted concentration of half-maximal effect.

SMILES	HP1b chromo inh	BAZ2B inh	G9a block	PLK1 PBD block	JMJD2A Tudor inh	12-LOX inh
Cc1ccc(-c2nsc(SCC(=O)NCc3ccc4c(c3)OCO4)n2)cc1	33.7%	7.2%	22.9%	-3.3%	-1.3%	-4.7%
COc1ccc(CN2C(=O)c3cccnc3C2=O)cc1S(=O)(=O)N(C)c1cccc(C)c1	20.9%	?	21.3%	23.8µM*	?	0.6%
Nc1cccc(Cl)c1N1CCOCC1	?	-0.7%	12.1%[0.0925 µM]	26.7µM*	20µM*	13.3%
CCOC(=O)CSc1nc(-c2ccccn2)ncc1OC	27.1%	25.1µM*	?	-12.2%	70.8µM*	5.9%
Cc1ccc(C(=O)O/N=C(\N)c2cccc([N+](=O)[O-])c2)cc1	11.9%	-11.0%	-13.2%[59 µM]	-3.9%	-17.2%	-6.6%
O=C(/C=C/c1ccc[nH]1)c1ccc(F)cc1	8.1%	-25.6%	7.5%	-2.0%	-23.4%	-13.2%
COc1cccc(/C=N/NC(=O)c2c(C)nc3ccc(Cl)cn23)c1O	23.4%	8.91µM*	-9.6%	17.1%	56.2µM*	-9.8%
Cc1oc(/N=C/c2ccccc2O)c(C#N)c1C	29.8%	11.6%	-124.1%	-8.3%	-12.7%	25.0%
COC(=O)c1ccc(CN2C(=O)[C@@H]3C[C@@H](O)CN3C3(CN(C4CCN(C(C)=O)CC4)C3)C2=O)cc1	nt	nt	nt	nt	nt	3.1%
COc1ccc(OCC(O)CN2CCN(CC(O)COc3ccc(OC)cc3)CC2)cc1 (configuration not stated)	16.2%	-4.7%	-10.8%	3.6%	-17.3%	-0.2%
Cc1ccc(CNC(=O)N2CC[C@H]3C(=O)NCCCCCCN(Cc4ccncc4)[C@@H]3C2)cc1	nt	nt	nt	nt	nt	31.8%
N#Cc1ccsc1NC(=O)c1ccc2ncsc2c1	nt	nt	nt	2.3%	nt	-3.0%
O=C(c1cn[nH]c1-n1cnnn1)N1C[C@H](CO)C[C@H](CN2CCCC2)C1	nt	nt	nt	nt	nt	-3.8%
CC(NC(=O)c1ccc2c(c1)NC(=O)CCS2)c1ccncc1 (configuration not stated)	nt	nt	nt	nt	nt	8.91µM*
Cc1cccc(C(=O)NNC(=O)c2ccccc2-n2cccc2)c1	30.5%	-20.4%	1.9%	-16.7%	-18.4%	6.5%
CCc1cccc(C)c1NC(=O)Cn1nc(C(=O)O)c2ccccc2c1=O	nt	nt	nt	nt	nt	15.8µM*
Nc1ccccc1C(=O)N1CCC(O)(c2ccc(Cl)cc2)CC1	44.6%	9.2%	nt	0.8%	-12.6%	14.2%
Cc1cc(=O)n2[nH]c(-c3ccsc3-n3c(C)ccc3C)cc2n1	9.3%	44.7µM*	nt	-23.6%	-8.1%[11.4 µM]	-22.5%
CCOC(=O)c1cc(S(=O)(=O)Nc2ccc(F)c(Cl)c2)[nH]n1	nt	nt	nt	nt	nt	20.7%
CS(=O)(=O)Nc1cccc(-c2cn3c(n2)SCC3)c1	?	-33.9%	-32.4%	?	56.2µM*	?
Cc1cc(NC(=O)CN2CCN(c3ncccn3)CC2)on1	nt	nt	nt	nt	nt	4.3%
O=C(NCCCN1CCOCC1)/C(=C/c1ccc(-c2cccc([N+](=O)[O-])c2)o1)NC(=O)c1ccccc1	nt	nt	nt	1.8%	nt	-28.6%
CCOC(=O)c1c[nH]c2c(Cl)c(Cl)ccc2c1=O	?	-0.2%	-3.9%	26.7µM*	?	22.2%
Cc1csc(NC(=O)c2c(-c3c(F)cccc3Cl)noc2C)n1	23.7%	-9.9%	-5.3%[59 µM]	-7.5%	-17.0%	-1.8%
O=C(O)c1cc(-c2ccc(-c3ccc(F)cc3)o2)nc2ccccc12	35.3%	?	-100.5%[59 µM]	15µM*	0.3%	?
SMILES	HP1b chromo inh	BAZ2B inh	G9a block	PLK1 PBD block	JMJD2A Tudor inh	12-LOX inh
O=C(NCc1ccccc1)c1ccc(N2CCC3(CC2)CC(c2ccccc2)=NO3)c([N+](=O)[O-])c1	2.7%	-8.7%	nt	-10.2%	-28.7%	-1.1%
COc1ccc(-c2ccnc(-c3nnc(C)n3Cc3ccccc3)c2)cc1OC	nt	nt	nt	nt	nt	18.8%[176 µM]
COc1cccc(NC(=O)C2C3C=CC4(O3)C2C(=O)N(CCCN2CCC(C)CC2)C4C(=O)NC2CCCCC2)c1 (configuration not stated)	46.6%	-1.0%	44.7µM*	-6.8%	-1.1%	-14.1%
CCc1ccc(NC2=CC(=O)CC(c3ccco3)C2)cc1 (configuration not stated)	7.5%	?	50.1µM*	-1.9%	?	?
COc1ccc(CC2(C)OC(c3ccc([N+](=O)[O-])cc3)=NN2C(C)=O)cc1 (configuration not stated)	?	?	11.2µM*	1.2%	?	55.6%
O=c1[nH]c(Nc2ccccc2)cc2cc(Br)ccc12	10.7%	nt	nt	-15.9%	-28.3%	15.8µM*
CCCCCN(C)CCC(O)(P(=O)(O)O)P(=O)(O)O	nt	nt	-8.2%[59 µM]	nt	nt	-12.5%[57.4 µM]
Cc1nc2cc(-c3ccsc3-n3c(C)ccc3C)[nH]n2c(=O)c1Cl	-18.9%	50.1µM*	?	-19.7%	?	?
COc1cc(C(CCN2CCCC2)c2c(OC)cc(OC)c3c(C)cc(=O)oc23)cc(OC)c1OC (configuration not stated)	-2.5%	-6.8%	28.7%[59 µM]	-11.1%	-33.1%	7.6%
COc1ccc(-c2cc(C(=O)N3CCN(c4ccccc4O)CC3)c3ccccc3n2)cc1	13.8%	-37.6%	?	0.2%	-32.8%	-8.4%
O=C(Nc1ccc(N2CCN(C(=O)c3cccs3)CC2)c(Cl)c1)c1ccco1	17.0%	-3.1%	-1.3%	-20.9%	-12.2%	26.2%
COCCC(=O)N1CCC(n2nccc2NC(=O)c2ccccc2C)CC1	23.0%	4.6%	22.1%	21.2µM*	?	-5.8%
O=C(c1cc(C2CC2)on1)N1CCCC(N2CCN(c3cccc(C(F)(F)F)c3)CC2)C1 (configuration not stated)	8.3%[57 µM]	-34.5%	79.4µM*	-12.5%	-25.8%	0.0%
Cc1ccc(NC(=S)NCc2ccccn2)cc1	9.8%	-8.0%	11.3%[0.501 µM]	-14.8%	?	?
CCc1ccccc1NNC(=O)c1snnc1C	11.9%	-12.4%	2.82µM*	-3.8%	-6.8%	-99.0%
O=C(OCc1ccc(Br)cc1)c1ccccc1[N+](=O)[O-]	nt	nt	nt	nt	nt	2.5%
COc1ccc(OC)c(NC(=O)c2c(NC(=O)c3ccco3)sc3c2CCC3)c1	nt	8.1%	-26.1%[12.7 µM]	nt	nt	nt
